Laboratory results published in PubChem BioAssay (Tox21).
Values without a mark were called inactive. Entries that show only a call come without a potency. Active and inactive are the calls of the source. Unless noted, the call rests on the fitted dose curve; in most records, active means well fitted curve in the direction sought with a large enough effect in the repeat runs; inconclusive means weak or mixed curves; inactive means no such curve, though single readings can be large; an effect the other way counts as inactive or inconclusive.

Key:
[1] = qHTS assay to identify small molecule antagonists of the thyroid receptor (TR) signaling pathway - cell viability counter screen (AID 743064); further: nearly all actives have a fitted effect of over 50% in size; further: potency means the concentration at half of the fitted maximal effect
How it was run: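 In rat pituitary GH3.TRE-Luc reporter cells co-exposed to compound and 1 nM T3 for 23.5 h, cytotoxicity was assessed with CellTiter-Fluor in the same wells, read by fluorescence.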

[2] = qHTS assay to identify small molecule antagonists of the thyroid receptor (TR) signaling pathway (AID 743065); further: nearly all actives have a fitted effect of over 55% in size; further: potency means the concentration at half of the fitted maximal effect
How it was run: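 Antagonism measured as loss of luciferase signal in GH3 cells stably carrying a TRE-luciferase reporter, co-treated with compound and T3 (1 nM final) for 23.5 h at 37 C. Viability was read in the same well by CellTiter-Fluor.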

[3] = tested on: thyroid hormone receptor (rat, GH3 cells); assay: qHTS assay to identify small molecule agonists of the thyroid receptor (TR) signaling pathway (AID 743066; calls by dose curve)
[4] = qHTS assay to identify small molecule antagonists of the estrogen receptor alpha (ER-alpha) signaling pathway - cell viability counter screen (AID 743074; calls by dose curve;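 further: HEK293 cells carrying ER-alpha-UAS-bla reporter stimulated with 17beta-estradiol; nearly all actives have a fitted effect of over 45% in size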)
[5] = biological target: Estrogen receptor (Homo sapiens) (UniProt P03372); assay: qHTS assay to identify small molecule agonists of the estrogen receptor alpha (ER-alpha) signaling pathway (AID 743075; calls by dose curve;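 further: HEK293 GripTite cells with ER-alpha and UAS-driven beta-lactamase reporter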; further: potency means the concentration at half of the fitted maximal effect)
Chain of Estrogen receptor (Homo sapiens) (P03372 whole entry, looked up): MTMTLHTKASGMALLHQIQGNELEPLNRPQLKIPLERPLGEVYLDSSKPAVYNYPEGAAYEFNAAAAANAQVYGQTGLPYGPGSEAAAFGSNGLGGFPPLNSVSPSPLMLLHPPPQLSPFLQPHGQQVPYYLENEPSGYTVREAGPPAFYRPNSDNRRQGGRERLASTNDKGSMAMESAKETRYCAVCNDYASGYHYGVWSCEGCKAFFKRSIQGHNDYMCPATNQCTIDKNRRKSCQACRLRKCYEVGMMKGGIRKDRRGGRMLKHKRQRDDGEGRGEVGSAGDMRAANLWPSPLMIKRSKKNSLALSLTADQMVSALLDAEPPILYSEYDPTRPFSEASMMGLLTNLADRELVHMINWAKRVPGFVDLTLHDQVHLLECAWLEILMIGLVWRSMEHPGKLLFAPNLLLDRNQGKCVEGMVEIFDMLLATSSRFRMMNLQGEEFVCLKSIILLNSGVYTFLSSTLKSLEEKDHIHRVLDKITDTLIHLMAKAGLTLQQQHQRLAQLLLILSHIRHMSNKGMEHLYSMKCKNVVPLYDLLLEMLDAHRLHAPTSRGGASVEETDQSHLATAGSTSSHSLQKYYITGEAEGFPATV

[6] = biological target: Estrogen receptor (Homo sapiens) (UniProt P03372); assay: qHTS assay to identify small molecule agonists of the estrogen receptor alpha (ER-alpha) signaling pathway using the BG1 cell line (AID 743079); settings: BG1Luc4E2 cells, ERE-luciferase agonist, 22 h; further: nearly all actives have a fitted effect of over 20% in size; further: potency means the concentration at half of the fitted maximal effect
[7] = qHTS assay to identify small molecule antagonists of the estrogen receptor alpha (ER-alpha) signaling pathway using the BG1 cell line (AID 743080; calls by dose curve;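 further: BG1 cells stimulated with 17beta-estradiol alongside compound; nearly all actives have a fitted effect of over 25% in size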; further: potency means the concentration at half of the fitted maximal effect)
How it was run: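 After 5 days in phenol-red-free 10% charcoal-stripped FBS medium, BG1-Luc-4E2 cells were seeded, left 24 h at 37 C, co-treated with compounds and 17beta-estradiol for 21.5 h, then assayed for viability and luciferase.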

[8] = qHTS assay to identify small molecule antagonists of the estrogen receptor alpha (ER-alpha) signaling pathway using the BG1 cell line - cell viability counter screen (AID 743081);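 further: compound given together with 17beta-estradiol as the ER stimulus; nearly all actives have a fitted effect of over 45% in size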
Aromatase (Homo sapiens) = Aromatase (Homo sapiens) (UniProt P11511); assay: qHTS assay to identify aromatase inhibitors (AID 743083); further: nearly all actives have a fitted effect of over 55% in size; further: potency means the concentration at half of the fitted maximal effect
Chain of Aromatase (Homo sapiens) (P11511 whole entry, looked up): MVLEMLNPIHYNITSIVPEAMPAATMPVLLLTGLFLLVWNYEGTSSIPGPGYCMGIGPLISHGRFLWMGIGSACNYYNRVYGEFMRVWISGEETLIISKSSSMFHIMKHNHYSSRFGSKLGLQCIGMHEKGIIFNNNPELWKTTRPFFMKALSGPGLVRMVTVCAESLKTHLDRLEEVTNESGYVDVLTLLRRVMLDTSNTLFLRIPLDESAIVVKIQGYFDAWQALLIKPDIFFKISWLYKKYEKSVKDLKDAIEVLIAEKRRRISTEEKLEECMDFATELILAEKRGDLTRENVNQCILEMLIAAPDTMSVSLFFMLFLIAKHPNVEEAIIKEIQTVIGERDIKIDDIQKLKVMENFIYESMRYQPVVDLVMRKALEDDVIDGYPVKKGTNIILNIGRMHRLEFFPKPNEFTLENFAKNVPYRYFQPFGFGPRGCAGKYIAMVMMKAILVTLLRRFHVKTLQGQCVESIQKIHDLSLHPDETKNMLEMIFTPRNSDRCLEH

[9] = biological target: Estrogen receptor (Homo sapiens) (UniProt P03372); assay: qHTS assay to identify small molecule antagonists of the estrogen receptor alpha (ER-alpha) signaling pathway (AID 743069; active means well fitted curve in the direction sought with a large enough effect in the signal ratio in the repeat runs, not every such curve was filed as active; inconclusive means weak or mixed curves, or effect the other way; inactive means no such curve, though single readings can be large or run the other way; the % refers to the signal ratio)
How it was run: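 Antagonist mode: compounds in DMSO were co-added with 17beta-estradiol to ER-alpha-bla HEK293 cells (2% charcoal-stripped serum) and left 18 h at 37C. Reporter inhibition was measured as FRET fluorescence after 2 h LiveBLAzer substrate at room temperature.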

SMILES	Potency [1]	Potency [2]	Potency [3]	outcome [4]	Potency [5]	activation ([6]; at 70.3 µM (top of the series))	Potency [7]	Potency [8]	Potency (Aromatase (Homo sapiens))	Potency [9]	activation ([6]; at 95 µM (top of the series))	Potency [6]
Oc1c(Cl)cccc1Cl	inactive	inactive	inactive	inactive	inactive	20.4%	inactive	inactive	inactive	–	–	–
O=S(=O)(O)C(F)(F)C(F)(F)C(F)(F)C(F)(F)C(F)(F)C(F)(F)F	inactive	inactive	inactive	–	inactive	-0.729%	inactive	inactive	inactive	inactive	–	–
O=C1OC(=O)C2C1C1(Cl)C(Cl)=C(Cl)C2(Cl)C1(Cl)Cl (centres undefined)	inactive	inactive	inactive	–	inactive	–	inactive	inactive	inactive	inactive	-12.2%	–
CCCCc1c(C)nc(NCC)[nH]c1=O	inactive	inactive	inactive	inactive	inactive	0.176%	inactive	inactive	inactive	inactive	–	–
CNC(=O)Oc1ccc(N(C)C)c(C)c1	inactive	inactive	inactive	inactive	inactive	–	inactive	inactive	inactive	inactive	–	–
CC1=C(C(=O)Nc2ccccc2)S(=O)(=O)CCO1	30.6 µM (active)	27.3 µM (active)	inactive	inactive	inactive	–	76.9 µM (active)	inactive	48.5 µM (active)	inactive	–	–
c1coc(-c2nc3ccccc3[nH]2)c1	inactive	inactive	inactive	inactive	–	–	–	inactive	inactive	inactive	–	30.6 µM (active)
C[C@]12CC[C@H]3[C@@H](CC=C4C[C@@H](O)CC[C@@]43C)[C@@H]1CC[C@@H]2O	inactive	inactive	inactive	inactive	–	–	–	inactive	inactive	–	–	–
CC(C)COP(=O)(OCC(C)C)OCC(C)C	inactive	inactive	inactive	inactive	–	–	–	inactive	–	–	–	–
CCOC(=O)CP(=O)(OCC)OCC	inactive	inactive	inactive	inactive	inactive	–	inactive	inactive	inactive	inactive	–	–
CSc1ccc(C(=O)C(C)(C)N2CCOCC2)cc1	inactive	inactive	inactive	–	61.6 µM [inconclusive] (active)	–	inactive	inactive	inactive	inactive	–	3.44 µM (active)
NC(=O)c1cc([N+](=O)[O-])cc([N+](=O)[O-])c1	inactive	inactive	inactive	inactive	inactive	–	inactive	inactive	inactive	inactive	–	–
CC1(C)C(=O)NC(=O)NC1=O	inactive	inactive	inactive	–	inactive	-7.44%	inactive	inactive	inactive	inactive	–	–
CCOC(=O)N(C)C(=O)CSP(=S)(OCC)OCC	inactive	inactive	inactive	inactive	–	–	–	inactive	–	–	–	–
CCS(=O)(=O)C(C)(C)S(=O)(=O)CC	inactive	inactive	inactive	inactive	inactive	0.0569%	inactive	inactive	inactive	inactive	–	–
COP(=S)(OC)Oc1ccc(S(N)(=O)=O)cc1	inactive	inactive	inactive	–	inactive	10.7%	inactive	inactive	inactive	inactive	–	–
O=C(CCN1CC1)OCC(CO)(COC(=O)CCN1CC1)COC(=O)CCN1CC1	inactive	inactive	inactive	inactive	–	–	–	inactive	inactive	–	–	–
O=CNC(N1CCN(C(NC=O)C(Cl)(Cl)Cl)CC1)C(Cl)(Cl)Cl (centres undefined)	inactive	inactive	inactive	–	inactive	-11.3%	inactive	inactive	inactive	inactive	–	–
CC(=O)Nc1cc([As](=O)(O)O)ccc1O	inactive	inactive	inactive	–	inactive	10%	–	inactive	inactive	inactive	–	–
O=C1OC(c2ccc(O)c(S(=O)(=O)O)c2)(c2ccc(O)c(S(=O)(=O)O)c2)c2c(Br)c(Br)c(Br)c(Br)c21	inactive	inactive	inactive	inactive	inactive	-0.304%	inactive	–	inactive	inactive	–	–
COCC(=O)N(c1c(C)cccc1C)N1CCOC1=O	inactive	inactive	inactive	inactive	–	–	–	inactive	inactive	–	–	–
COC(C)(C)C	inactive	inactive	inactive	inactive	–	–	–	inactive	inactive	–	–	–
CCNc1nc(NC(C)C)nc(OC)n1	inactive	inactive	inactive	inactive	–	–	–	inactive	inactive	–	–	–
CCC(Cl)[N+](=O)[O-] (centres undefined)	inactive	–	inactive	inactive	inactive	–	inactive	inactive	inactive	inactive	-4.86%	–
CNCC(=O)c1ccc(O)c(O)c1	inactive	inactive	inactive	–	inactive	-0.0937%	inactive	–	inactive	–	–	–
CCC#N	inactive	inactive	inactive	–	–	–	–	inactive	–	–	–	–
COc1ncc(F)c2nc(S(=O)(=O)Nc3c(F)cccc3F)nn12	inactive	–	inactive	inactive	inactive	-3.47%	inactive	inactive	inactive	inactive	–	–
C=CCC1=C(C)[C@@H](OC(=O)[C@@H]2[C@@H](C=C(C)C)C2(C)C)CC1=O	61.1 µM (active)	61.1 µM (active)	–	inactive	inactive	–	54.5 µM (active)	inactive	–	–	–	–
CCN(CC)CCOC(=O)C(C)(c1ccccc1)c1ccccc1	26.6 µM (active)	26.6 µM (active)	inactive	inactive	–	–	–	–	inactive	–	–	–
